Assay results from PMC7862700, “An all-to-all approach to the identification of sequence-specific readers for epigenetic DNA modifications on cytosine”.

Tests used:
Test in all cases: DAPPL (digital affinity profiling via proximity ligation, sequencing); 10 mM Tris-HCl pH 7.5, 50 mM NaCl, 1 mM DTT, 4% glycerol, room temperature, 30 min; GST-TFs on glutathione beads, 16-mer random dsDNA library, 0.1% formaldehyde crosslink after washing; high values mean tight binding
FLI1 = target: T1, FLI1 (Homo sapiens, UniProt Q01543 1-452); conditions: protein: recombinant; tags: N-terminal GST; dsDNA, one strand shown
T1 sequence: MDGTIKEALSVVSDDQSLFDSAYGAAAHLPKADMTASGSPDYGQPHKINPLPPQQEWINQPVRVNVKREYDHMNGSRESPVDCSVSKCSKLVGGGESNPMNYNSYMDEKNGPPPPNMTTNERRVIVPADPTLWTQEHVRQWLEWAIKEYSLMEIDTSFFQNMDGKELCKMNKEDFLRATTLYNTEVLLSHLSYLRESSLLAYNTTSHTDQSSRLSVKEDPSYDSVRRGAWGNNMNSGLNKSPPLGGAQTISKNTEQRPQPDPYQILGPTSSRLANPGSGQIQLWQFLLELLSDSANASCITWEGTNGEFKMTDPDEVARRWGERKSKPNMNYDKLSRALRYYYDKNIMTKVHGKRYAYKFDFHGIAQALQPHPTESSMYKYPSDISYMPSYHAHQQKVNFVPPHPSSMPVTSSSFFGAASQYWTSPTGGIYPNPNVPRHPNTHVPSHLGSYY
In short: (§1)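 Sequencing on an Illumina NextSeq500 followed washing, crosslinking with 0.1% formaldehyde, proximity ligation (BsaI/T4 ligase, 1 h, 37 °C) and PCR amplification of pools that had been incubated for 30 min at room temperature with 200 nmole of a random double-stranded 16-mer DNA library in Tris/NaCl/DTT/glycerol buffer. Each pool held DNA-barcoded human transcription factors, expressed in yeast as GST fusions and captured on glutathione beads, plus a tag-only sample. Binding signal is a hexamer's read frequency for a factor divided by its frequency in the tag-only sample.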

ELK1 = target: T2, ELK1 (Homo sapiens, UniProt P19419 1-428); conditions: protein: recombinant; tags: N-terminal GST; dsDNA, one strand shown
T2 sequence: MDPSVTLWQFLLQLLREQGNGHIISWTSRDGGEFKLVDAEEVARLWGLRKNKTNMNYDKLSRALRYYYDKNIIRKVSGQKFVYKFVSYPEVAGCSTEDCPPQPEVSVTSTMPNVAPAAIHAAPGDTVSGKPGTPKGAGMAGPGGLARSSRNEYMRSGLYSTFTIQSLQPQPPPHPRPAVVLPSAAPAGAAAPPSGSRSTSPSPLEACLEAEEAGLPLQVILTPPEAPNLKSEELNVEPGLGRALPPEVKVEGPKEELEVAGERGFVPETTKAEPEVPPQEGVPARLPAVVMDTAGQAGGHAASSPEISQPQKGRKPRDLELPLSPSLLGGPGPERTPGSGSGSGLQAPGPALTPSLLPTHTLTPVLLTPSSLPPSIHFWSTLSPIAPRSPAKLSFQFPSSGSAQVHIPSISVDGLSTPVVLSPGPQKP
In short: as §1

GABPA = target: T3, GABPA (Homo sapiens, UniProt Q06546 1-454); conditions: protein: recombinant; tags: N-terminal GST; dsDNA, one strand shown
T3 sequence: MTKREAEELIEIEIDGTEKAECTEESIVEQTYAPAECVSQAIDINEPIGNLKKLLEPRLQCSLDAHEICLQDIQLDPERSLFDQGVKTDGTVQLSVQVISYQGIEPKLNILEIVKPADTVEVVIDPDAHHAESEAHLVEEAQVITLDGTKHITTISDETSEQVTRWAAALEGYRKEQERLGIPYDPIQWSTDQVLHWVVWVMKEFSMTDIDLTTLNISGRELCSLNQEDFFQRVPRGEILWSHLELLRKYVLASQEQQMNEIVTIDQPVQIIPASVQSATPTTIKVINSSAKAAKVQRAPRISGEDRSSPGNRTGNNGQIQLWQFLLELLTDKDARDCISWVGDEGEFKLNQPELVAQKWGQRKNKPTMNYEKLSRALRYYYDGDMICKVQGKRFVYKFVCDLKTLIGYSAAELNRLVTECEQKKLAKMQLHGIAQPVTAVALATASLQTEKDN
In short: as §1

ERG = target: T4, ERG (Homo sapiens, UniProt P11308 1-479); conditions: protein: recombinant; tags: N-terminal GST; dsDNA, one strand shown
T4 sequence: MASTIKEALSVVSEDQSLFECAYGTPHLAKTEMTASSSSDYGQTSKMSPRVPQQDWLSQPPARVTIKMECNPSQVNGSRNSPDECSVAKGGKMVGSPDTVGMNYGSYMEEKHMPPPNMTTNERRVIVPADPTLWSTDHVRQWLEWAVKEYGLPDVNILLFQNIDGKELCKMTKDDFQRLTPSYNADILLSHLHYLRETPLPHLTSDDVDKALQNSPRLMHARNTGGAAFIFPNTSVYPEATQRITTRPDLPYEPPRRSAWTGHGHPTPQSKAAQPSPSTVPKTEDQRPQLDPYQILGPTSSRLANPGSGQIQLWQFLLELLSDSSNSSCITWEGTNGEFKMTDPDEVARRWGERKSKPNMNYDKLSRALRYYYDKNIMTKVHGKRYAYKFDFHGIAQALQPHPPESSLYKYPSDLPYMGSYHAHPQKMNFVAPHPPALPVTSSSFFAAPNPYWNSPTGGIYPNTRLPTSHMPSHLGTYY
In short: as §1

ELF1 = ELF1 (Homo sapiens, UniProt P32519 1-619); conditions: protein: recombinant; tags: N-terminal GST; dsDNA, one strand shown
In short: as §1

EHF = target: T5, EHF (Homo sapiens, UniProt Q9NZC4 1-300); conditions: protein: recombinant; tags: N-terminal GST; dsDNA, one strand shown
T5 sequence: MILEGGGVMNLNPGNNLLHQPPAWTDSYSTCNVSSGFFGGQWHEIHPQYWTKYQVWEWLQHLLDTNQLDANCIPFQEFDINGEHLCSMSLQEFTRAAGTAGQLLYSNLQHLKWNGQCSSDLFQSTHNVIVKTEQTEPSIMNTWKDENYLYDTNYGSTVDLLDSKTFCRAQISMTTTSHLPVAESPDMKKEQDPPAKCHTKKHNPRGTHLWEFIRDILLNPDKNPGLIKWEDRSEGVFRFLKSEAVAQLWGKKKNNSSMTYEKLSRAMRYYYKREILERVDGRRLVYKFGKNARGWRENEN
In short: as §1

SPI1 = SPI1 (Homo sapiens, UniProt P17947 1-270); conditions: protein: recombinant; tags: N-terminal GST; dsDNA, one strand shown
In short: as §1

SPIB = SPIB (Homo sapiens, UniProt Q01892 1-262); conditions: protein: recombinant; tags: N-terminal GST; dsDNA, one strand shown
In short: as §1

ELK3 = target: T6, ELK3 (Homo sapiens, UniProt P41970 1-407); conditions: protein: recombinant; tags: N-terminal GST; dsDNA, one strand shown
T6 sequence: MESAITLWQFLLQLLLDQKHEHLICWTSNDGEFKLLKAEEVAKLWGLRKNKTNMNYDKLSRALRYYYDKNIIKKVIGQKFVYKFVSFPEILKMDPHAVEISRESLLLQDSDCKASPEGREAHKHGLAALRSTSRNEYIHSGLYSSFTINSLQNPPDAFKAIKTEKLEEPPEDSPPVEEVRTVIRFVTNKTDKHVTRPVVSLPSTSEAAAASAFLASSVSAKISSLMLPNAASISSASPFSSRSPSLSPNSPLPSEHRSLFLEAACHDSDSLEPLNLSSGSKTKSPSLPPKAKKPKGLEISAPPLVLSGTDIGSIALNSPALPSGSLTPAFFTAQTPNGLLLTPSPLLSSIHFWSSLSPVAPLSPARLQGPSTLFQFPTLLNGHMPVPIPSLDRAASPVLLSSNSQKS
In short: as §1

FEV = target: T7, FEV (Homo sapiens, UniProt Q99581 1-238); conditions: protein: recombinant; tags: N-terminal GST; dsDNA, one strand shown
T7 sequence: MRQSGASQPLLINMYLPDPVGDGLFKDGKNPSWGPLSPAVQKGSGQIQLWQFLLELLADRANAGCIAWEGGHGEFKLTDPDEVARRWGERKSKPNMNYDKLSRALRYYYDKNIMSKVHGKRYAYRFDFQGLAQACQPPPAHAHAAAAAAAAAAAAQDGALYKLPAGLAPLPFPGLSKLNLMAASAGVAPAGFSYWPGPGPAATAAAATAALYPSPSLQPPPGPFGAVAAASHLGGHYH
In short: as §1

ETV5 = ETV5 (Homo sapiens, UniProt P41161 1-510); conditions: protein: recombinant; tags: N-terminal GST; dsDNA, one strand shown
In short: as §1

HSF1 = HSF1 (Homo sapiens, UniProt Q00613 1-529); conditions: protein: recombinant; tags: N-terminal GST; chain copies: 3; dsDNA, one strand shown
In short: as §1

SPIC = target: T8, SPIC (Homo sapiens, UniProt Q8N5J4 1-248); conditions: protein: recombinant; tags: N-terminal GST; dsDNA, one strand shown
T8 sequence: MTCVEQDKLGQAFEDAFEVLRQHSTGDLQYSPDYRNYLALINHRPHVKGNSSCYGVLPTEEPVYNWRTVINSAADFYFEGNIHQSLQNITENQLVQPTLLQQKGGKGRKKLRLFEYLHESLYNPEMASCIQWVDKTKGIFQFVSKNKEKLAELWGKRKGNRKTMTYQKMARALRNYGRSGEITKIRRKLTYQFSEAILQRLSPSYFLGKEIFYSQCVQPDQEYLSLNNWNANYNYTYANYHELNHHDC
In short: as §1

ELF4 = ELF4 (Homo sapiens, UniProt Q99607 1-663); conditions: protein: recombinant; tags: N-terminal GST; dsDNA, one strand shown
In short: as §1

ELK4 = target: T9, ELK4 (Homo sapiens, UniProt P28324-2 1-405); conditions: protein: recombinant; tags: N-terminal GST; dsDNA, one strand shown
T9 sequence: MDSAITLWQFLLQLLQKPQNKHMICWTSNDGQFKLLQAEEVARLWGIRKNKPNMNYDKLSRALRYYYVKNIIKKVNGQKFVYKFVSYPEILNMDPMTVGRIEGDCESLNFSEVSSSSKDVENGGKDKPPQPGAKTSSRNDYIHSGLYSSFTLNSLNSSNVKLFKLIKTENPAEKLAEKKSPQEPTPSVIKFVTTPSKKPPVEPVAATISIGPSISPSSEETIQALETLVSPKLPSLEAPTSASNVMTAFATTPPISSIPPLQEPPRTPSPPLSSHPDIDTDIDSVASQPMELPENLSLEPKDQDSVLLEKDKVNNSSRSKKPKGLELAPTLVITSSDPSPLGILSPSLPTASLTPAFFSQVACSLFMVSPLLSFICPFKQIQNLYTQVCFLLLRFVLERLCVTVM
In short: as §1

ETV2 = target: T10, ETV2 (Homo sapiens, UniProt O00321 1-342); conditions: protein: recombinant; tags: N-terminal GST; dsDNA, one strand shown
T10 sequence: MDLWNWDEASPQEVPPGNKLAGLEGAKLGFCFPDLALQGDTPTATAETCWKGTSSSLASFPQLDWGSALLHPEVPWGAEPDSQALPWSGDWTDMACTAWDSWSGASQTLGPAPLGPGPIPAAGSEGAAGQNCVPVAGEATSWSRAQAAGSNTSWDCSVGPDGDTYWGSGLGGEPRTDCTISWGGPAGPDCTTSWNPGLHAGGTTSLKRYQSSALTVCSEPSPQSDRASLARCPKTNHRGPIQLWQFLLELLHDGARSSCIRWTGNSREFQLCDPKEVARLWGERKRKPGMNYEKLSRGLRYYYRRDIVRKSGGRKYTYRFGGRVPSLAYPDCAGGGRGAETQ
In short: as §1

ELF3 = target: T11, ELF3 (Homo sapiens, UniProt P78545 1-371); conditions: protein: recombinant; tags: N-terminal GST; dsDNA, one strand shown
T11 sequence: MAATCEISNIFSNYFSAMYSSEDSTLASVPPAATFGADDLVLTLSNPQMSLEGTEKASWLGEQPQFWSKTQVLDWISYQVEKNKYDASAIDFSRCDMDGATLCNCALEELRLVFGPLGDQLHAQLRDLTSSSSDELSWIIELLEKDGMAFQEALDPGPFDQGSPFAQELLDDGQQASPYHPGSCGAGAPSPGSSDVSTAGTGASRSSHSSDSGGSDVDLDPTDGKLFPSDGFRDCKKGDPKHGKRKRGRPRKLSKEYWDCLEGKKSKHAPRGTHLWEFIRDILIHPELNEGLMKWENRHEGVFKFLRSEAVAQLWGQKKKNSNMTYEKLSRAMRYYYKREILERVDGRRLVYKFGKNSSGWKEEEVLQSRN
In short: as §1

CRX = CRX (Homo sapiens, UniProt O43186 1-299); conditions: protein: recombinant; tags: N-terminal GST; dsDNA, one strand shown
In short: as §1

ETV1 = ETV1 (Homo sapiens, UniProt P50549 1-477); conditions: protein: recombinant; tags: N-terminal GST; dsDNA, one strand shown
In short: as §1

ELF1, sequence (P32519 whole entry): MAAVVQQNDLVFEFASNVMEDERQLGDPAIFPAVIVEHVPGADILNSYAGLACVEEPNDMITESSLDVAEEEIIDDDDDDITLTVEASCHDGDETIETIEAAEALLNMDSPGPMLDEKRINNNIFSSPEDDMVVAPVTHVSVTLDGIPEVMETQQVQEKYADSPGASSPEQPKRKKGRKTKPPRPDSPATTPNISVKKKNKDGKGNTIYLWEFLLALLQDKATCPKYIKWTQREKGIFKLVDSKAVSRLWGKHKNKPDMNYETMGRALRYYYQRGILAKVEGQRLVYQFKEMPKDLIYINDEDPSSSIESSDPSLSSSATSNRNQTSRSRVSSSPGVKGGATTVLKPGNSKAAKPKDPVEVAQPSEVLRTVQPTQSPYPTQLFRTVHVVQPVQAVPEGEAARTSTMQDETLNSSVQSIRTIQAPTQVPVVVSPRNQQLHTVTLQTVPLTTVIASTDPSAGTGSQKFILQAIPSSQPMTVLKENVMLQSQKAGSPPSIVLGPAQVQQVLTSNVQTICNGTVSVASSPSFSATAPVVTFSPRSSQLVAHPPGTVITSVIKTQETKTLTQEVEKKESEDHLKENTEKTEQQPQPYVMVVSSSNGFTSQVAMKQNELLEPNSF
HSF1, sequence (Q00613 whole entry): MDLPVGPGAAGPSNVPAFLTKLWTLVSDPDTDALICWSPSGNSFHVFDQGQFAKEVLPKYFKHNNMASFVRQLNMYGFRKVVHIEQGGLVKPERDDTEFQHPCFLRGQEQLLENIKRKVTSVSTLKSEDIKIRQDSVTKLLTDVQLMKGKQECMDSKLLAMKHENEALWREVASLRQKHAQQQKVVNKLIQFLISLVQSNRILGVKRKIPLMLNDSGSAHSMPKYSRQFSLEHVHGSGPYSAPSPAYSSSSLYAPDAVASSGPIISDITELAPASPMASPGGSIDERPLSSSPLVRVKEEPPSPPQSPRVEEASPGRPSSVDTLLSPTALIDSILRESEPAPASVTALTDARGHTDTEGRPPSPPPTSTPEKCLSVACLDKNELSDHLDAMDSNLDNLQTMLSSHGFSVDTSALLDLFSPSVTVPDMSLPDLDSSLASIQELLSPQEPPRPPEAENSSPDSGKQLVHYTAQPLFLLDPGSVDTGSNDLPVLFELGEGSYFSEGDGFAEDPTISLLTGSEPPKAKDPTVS
SPIB, sequence (Q01892 whole entry): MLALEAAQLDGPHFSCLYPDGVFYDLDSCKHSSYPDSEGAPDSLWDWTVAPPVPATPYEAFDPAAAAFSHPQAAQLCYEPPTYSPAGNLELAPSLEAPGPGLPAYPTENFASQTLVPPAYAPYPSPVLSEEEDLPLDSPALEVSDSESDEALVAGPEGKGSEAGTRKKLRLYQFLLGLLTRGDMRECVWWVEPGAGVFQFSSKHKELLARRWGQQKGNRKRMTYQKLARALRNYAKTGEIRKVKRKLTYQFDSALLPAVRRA
ETV5, sequence (P41161 whole entry): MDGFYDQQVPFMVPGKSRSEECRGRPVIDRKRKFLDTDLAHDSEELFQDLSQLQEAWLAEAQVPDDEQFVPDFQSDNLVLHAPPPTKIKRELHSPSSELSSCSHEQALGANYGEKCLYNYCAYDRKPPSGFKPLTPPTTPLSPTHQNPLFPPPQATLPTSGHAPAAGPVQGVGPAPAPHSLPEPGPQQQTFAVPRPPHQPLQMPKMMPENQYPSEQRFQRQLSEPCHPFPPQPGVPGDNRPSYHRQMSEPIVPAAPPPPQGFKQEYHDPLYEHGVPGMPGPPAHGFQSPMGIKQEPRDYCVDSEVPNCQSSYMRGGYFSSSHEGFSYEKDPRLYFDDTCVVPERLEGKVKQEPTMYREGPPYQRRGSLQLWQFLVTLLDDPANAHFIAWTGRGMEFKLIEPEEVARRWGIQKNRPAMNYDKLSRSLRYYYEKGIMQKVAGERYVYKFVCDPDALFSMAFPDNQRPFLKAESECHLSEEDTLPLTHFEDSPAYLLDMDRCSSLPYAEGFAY
ETV1, sequence (P50549 whole entry): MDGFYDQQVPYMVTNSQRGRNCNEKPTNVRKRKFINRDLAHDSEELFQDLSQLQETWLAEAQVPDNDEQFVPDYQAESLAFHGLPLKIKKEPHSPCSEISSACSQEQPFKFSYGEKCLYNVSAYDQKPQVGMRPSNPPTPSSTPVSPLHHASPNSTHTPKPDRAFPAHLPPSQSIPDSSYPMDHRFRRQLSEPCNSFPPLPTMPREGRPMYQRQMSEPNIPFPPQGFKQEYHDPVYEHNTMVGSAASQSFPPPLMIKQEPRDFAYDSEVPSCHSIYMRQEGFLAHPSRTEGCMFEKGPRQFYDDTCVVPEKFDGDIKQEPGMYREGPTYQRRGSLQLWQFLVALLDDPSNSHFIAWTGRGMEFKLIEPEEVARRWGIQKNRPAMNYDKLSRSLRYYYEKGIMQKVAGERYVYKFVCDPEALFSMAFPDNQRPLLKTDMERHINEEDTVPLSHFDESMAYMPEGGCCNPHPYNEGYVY
ELF4, sequence (Q99607 whole entry): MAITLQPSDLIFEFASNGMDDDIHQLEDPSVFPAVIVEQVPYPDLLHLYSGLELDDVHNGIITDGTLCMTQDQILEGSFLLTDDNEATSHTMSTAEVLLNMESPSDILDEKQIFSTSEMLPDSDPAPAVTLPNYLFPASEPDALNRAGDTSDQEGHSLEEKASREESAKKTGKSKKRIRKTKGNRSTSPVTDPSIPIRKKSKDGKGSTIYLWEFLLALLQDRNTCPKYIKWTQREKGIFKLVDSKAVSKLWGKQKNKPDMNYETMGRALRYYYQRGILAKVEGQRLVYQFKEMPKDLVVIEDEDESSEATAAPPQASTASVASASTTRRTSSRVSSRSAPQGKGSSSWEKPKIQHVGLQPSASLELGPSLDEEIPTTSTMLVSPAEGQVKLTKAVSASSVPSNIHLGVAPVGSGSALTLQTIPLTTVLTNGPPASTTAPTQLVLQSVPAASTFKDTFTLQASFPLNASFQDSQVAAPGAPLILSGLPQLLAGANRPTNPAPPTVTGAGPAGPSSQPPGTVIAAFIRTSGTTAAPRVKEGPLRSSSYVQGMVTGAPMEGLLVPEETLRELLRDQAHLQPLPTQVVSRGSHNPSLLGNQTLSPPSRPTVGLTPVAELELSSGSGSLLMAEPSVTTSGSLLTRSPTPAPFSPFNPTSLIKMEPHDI
CRX, sequence (O43186 whole entry): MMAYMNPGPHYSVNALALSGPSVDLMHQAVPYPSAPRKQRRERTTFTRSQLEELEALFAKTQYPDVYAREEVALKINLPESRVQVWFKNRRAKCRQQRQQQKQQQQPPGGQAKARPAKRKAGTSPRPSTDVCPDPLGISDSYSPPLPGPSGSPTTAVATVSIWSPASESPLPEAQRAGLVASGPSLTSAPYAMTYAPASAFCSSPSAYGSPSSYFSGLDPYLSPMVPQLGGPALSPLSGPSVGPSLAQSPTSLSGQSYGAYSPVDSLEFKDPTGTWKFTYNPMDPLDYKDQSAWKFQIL

Sequence: TAGCAC
- binding signal (FLI1): 1.16 fold enrichment (6-mer frequency, TF over GST control)
- binding signal (ELK1): 1.12 fold enrichment (6-mer frequency, TF over GST control)
- binding signal (GABPA): 1.24 fold enrichment (6-mer frequency, TF over GST control)
- binding signal (ERG): 1.15 fold enrichment (6-mer frequency, TF over GST control)
- binding signal (ELF1): 1.15 fold enrichment (6-mer frequency, TF over GST control)
- binding signal (EHF): 1.16 fold enrichment (6-mer frequency, TF over GST control)
- binding signal (SPI1): 1.06 fold enrichment (6-mer frequency, TF over GST control)
- binding signal (SPIB): 1.15 fold enrichment (6-mer frequency, TF over GST control)
- binding signal (ELK3): 1.19 fold enrichment (6-mer frequency, TF over GST control)
- binding signal (FEV): 1.22 fold enrichment (6-mer frequency, TF over GST control)
- binding signal (ETV5): 1.14 fold enrichment (6-mer frequency, TF over GST control)
- binding signal (HSF1): 1.24 fold enrichment (6-mer frequency, TF over GST control)
- binding signal (SPIC): 1.04 fold enrichment (6-mer frequency, TF over GST control)
- binding signal (ELF4): 1.18 fold enrichment (6-mer frequency, TF over GST control)
- binding signal (ELK4): 1.11 fold enrichment (6-mer frequency, TF over GST control)
- binding signal (ETV2): 1.25 fold enrichment (6-mer frequency, TF over GST control)
- binding signal (ELF3): 1.15 fold enrichment (6-mer frequency, TF over GST control)
- binding signal (CRX): 1.22 fold enrichment (6-mer frequency, TF over GST control)
- binding signal (ETV1): 1.19 fold enrichment (6-mer frequency, TF over GST control)
